A selection: hits, their analogues and other compounds. The true share with any hit is near 1.6%.
KCNQ2 enhance – potentiators of rat KCNQ2 potassium channel; Potassium voltage-gated channel subfamily KQT member 2 (Rattus norvegicus), O88943; CHO-K1 KCNQ2, FluxOR thallium flux fluorescence; stronger effect = higher value; B-score at 10 µM; 310,000 compounds, 0.54% hits; AID 2239, 2010;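 active means fluorescence ratio B-score at least 3 SD of library B-scores, with initial fluorescence B-score within 3 of them, cut at about 5.3 in these data; same plate scores as AID 2156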;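 further: B-score of peak minus minimum over baseline fluorescence ratio after K+ and Tl+ stimulus; positive B-score means potentiation of KCNQ2 with more thallium influx and brighter signal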
Target sequence (O88943 whole entry, looked up): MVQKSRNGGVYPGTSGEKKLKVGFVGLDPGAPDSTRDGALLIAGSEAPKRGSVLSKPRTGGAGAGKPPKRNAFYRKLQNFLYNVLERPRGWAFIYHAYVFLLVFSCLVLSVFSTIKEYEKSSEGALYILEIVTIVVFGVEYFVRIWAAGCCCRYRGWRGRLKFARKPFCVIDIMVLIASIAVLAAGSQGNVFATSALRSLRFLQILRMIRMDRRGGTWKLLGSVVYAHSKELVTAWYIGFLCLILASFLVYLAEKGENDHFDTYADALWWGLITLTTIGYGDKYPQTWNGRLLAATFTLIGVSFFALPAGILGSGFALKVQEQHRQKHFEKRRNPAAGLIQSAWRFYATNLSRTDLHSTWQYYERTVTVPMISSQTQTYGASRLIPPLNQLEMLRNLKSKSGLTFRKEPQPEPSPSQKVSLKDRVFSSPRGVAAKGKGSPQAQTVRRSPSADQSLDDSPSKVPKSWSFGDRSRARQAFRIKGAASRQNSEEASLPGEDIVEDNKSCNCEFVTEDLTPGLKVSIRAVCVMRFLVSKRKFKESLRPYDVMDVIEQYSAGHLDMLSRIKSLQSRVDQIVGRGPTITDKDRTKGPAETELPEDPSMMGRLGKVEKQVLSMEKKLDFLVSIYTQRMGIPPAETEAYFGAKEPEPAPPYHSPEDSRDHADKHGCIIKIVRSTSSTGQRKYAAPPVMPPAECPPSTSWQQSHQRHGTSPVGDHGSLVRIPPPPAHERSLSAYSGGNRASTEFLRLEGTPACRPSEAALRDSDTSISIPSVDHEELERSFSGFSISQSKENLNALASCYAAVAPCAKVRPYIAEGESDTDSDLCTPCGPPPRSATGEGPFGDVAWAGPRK
KCNQ2 inh – rat KCNQ2 potassium channel inhibitors, primary screen, cell-based, CHO-K1, FluxOR thallium flux, B-score. 20 min; stronger effect = lower value. B-score at 10 µM. 310,000 compounds, 1.1% hits. AID 2156, 2009;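 active means fluorescence ratio B-score at most minus 3 library SDs, with starting brightness B-score within 2 library SDs, cut at about -5.5 in these data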
Active calls of the source: *; i = inactive; . = not tested or not shown.

SMILES | KCNQ2 enhance | KCNQ2 inh
CCN(CC)C(=O)c1ccccc1NC(=O)CN1C(=O)c2ccccc2S1(=O)=O | 1.3 | i
O=C(c1ccc2c(c1)N(Cc1cccc(Cl)c1)C(=O)c1ccccc1S2(=O)=O)N1CCN(c2ccccn2)CC1 | . | i
COc1cc(C=C(c2nc3ccccc3s2)c2nc3ccccc3s2)ccc1O | -6 | -6*
CC1(CCBr)C(=O)N(c2ccccc2)c2ccccc21 (configuration not stated) | . | i
O=C1NN(c2ccccc2)C(=O)/C1=C\c1coc2ccc(O)cc2c1=O | -5.7 | -5.7*
CC12CCC(c3c(C(=O)Nc4nccs4)nn(-c4ccccc4)c31)C2(C)C (configuration not stated) | -8.3 | -8.3*
CC12CCC(C(=O)NNc3ccc([N+](=O)[O-])cc3)(CC1=O)C2(C)C (configuration not stated) | . | i
Cc1cc(C)nc(SCc2nnc(SCc3ccc([N+](=O)[O-])cc3)n2Cc2ccco2)n1 | -5.8 | -5.8*
COc1ccccc1CN1CC(C(=O)N(Cc2cnn(C)c2)C(C)C)CCC1=O (configuration not stated) | 1.1 | i
Cc1nc(=S)c2ccccc2[nH]1 | 1.1 | i
Cc1ccccc1OC1C(=O)N(Cc2ccc3c(c2)OCO3)C1c1sccc1C (configuration not stated) | -6 | -6*
CC(C)Cc1nnc(NC(=O)CCC(=O)NC2CC2)s1 | 0.58 | i
O=C(Nc1ccccc1-c1ccccc1)c1ccccc1Br | -6.3 | -6.3*
O=C(CSCc1ccc(Cl)cc1)NN=C1CCCC1 | 6.8* | i
Cc1ccccc1OCc1nc2ccccc2[nH]1 | -6.6 | -6.6*
CCC(C)(C)n1nnnc1C(c1cc2cc(C)ccc2[nH]c1=O)N1CCCc2ccccc21 (configuration not stated) | 34* | i
Oc1ccc2ccccc2c1CN1CCN(C/C=C/c2ccccc2)CC1 | 1.8 | i
Cc1oc2ccc(OCc3ccc(F)cc3Cl)cc2c1C(=O)O | 7* | i
O=C(CSc1nc(O)cc(=O)[nH]1)N1CCCc2ccccc21 | 0.47 | i
COc1ccc(S(=O)(=O)Nc2ccc(N3CCOCC3)cc2)cc1 | 0.52 | i
Cc1c(C=O)c2cc(OCc3ccccc3)ccc2n1C | 0.75 | i
O=C(NCC(c1ccc(F)cc1)N1CCOCC1)c1cc(F)c(F)c(F)c1F (configuration not stated) | . | i
COc1cccc(NC(=O)CN(C)C(=O)c2cc(-c3cccc(Br)c3)nc3ccccc23)c1 | . | i
COc1cc2c(cc1OC)C(c1ccc(-c3ccccc3Cl)o1)=NCC2 | -8.3 | -8.3*
CC(C)(C)CC(=O)O/N=C(\N)c1ccncc1 | 1.4 | i
SMILES | KCNQ2 enhance | KCNQ2 inh
CN1CCN(Cc2c(O)ccc3occ(C(=O)c4ccccc4)c23)CC1 | 1.6 | i
Cc1cc(Br)ccc1NC(=O)CN(C)C(=O)c1cc([N+](=O)[O-])ccc1N1CCOCC1 | -6.5 | -6.5*
CCCCNC(=O)[C@@H]1CC=C[C@@H]2CCN(C3CC3)C(=O)[C@@H]21 | . | i
Cc1ccc2nc(SCC(=O)c3cc(C)n(C)c3C)[nH]c2c1 | . | i
CCn1c(SCc2cccc(C)c2)nnc1-c1ccc(C)cc1 | -6 | -6*
COc1cccc(-c2nc(C(=O)NCC3CCCO3)cc3c2[nH]c2ccccc23)c1 (configuration not stated) | -5.7 | -5.7*
CNS(=O)(=O)c1ccc2ccccc2c1 | . | i
C/C=C(\C)C(=O)NCCN1C2=NC[C@H](Cc3ccccc3)N2C[C@@H]1Cc1ccc(OC)cc1 | 0.09 | i
COc1cc(OC)c(C(=O)N2CCN(c3ccccn3)CC2)cc1OC | . | i
COc1cc(OC)c(N(C)S(=O)(=O)c2cccc(C(=O)OCC(=O)c3c[nH]c4ccccc34)c2)cc1Cl | 6.3* | i
O=C(NCc1ccco1)c1nc2nc(-c3cccs3)cc(C(F)(F)F)n2n1 | 0.75 | i
COc1ccc(N2CCN(C3CCCN(C(=O)C4=C(C)OCCO4)C3)CC2)cc1 (configuration not stated) | 1.3 | i
Cc1cccc2c(C(=O)Nc3ccc(Br)cc3)cc(-c3ccccn3)nc12 | 0.05 | i
COc1cccc(NC(=O)Cn2cc3c(n2)CCCCC3)c1 | -6.5 | -6.5*
O=C(CCNC(=O)C1CCN(S(=O)(=O)c2ccc(F)cc2)CC1)NCc1cccc(Cl)c1 | 0.04 | i
Cc1ccccc1NC(=O)NCc1ccccn1 | . | i
Cn1ccnc1Sc1ccccc1[N+](=O)[O-] | . | i
CCC(CC)C(=O)N1CCN(c2ccccc2)CC1 | . | i
CSCCC(NC(=O)c1cccc([N+](=O)[O-])c1)C(=O)OCC(=O)N1CCCC1=O (configuration not stated) | 0.16 | i
Cc1cccc(CN2CCC(Oc3ccc(C(=O)N4CCCC4)cc3)CC2)n1 | . | i
CC(C)Cc1nc(N2CCN(C(=O)C(C)C)CC2)c(C#N)c2c1CCC2 | -6.5 | -6.5*
NS(=O)(=O)c1cccc(NC(=O)c2cccc(Oc3ccccc3)c2)c1 | . | i
O=C(CCN1C(=O)C2CCCCC2C1=O)NNC(=O)c1cccc(Cl)c1 (configuration not stated) | 0.27 | i
O=c1c2ccccc2c(C=NCCCN2CCOCC2)c(O)n1Cc1ccc2c(c1)OCO2 | 0.1 | i
O=C1C2C3C=CC(CC3)C2C(=O)N1c1ccc(Cl)cc1Cl (configuration not stated) | . | i
SMILES | KCNQ2 enhance | KCNQ2 inh
CC(C)(C)c1ccc(C(=O)NCCOc2ccccc2)cc1 | . | i
CC(NC(=O)C1CCC1)c1ccc(Br)cc1 (configuration not stated) | 0.98 | i
CC1CCN(c2cc(N)c(Cl)cc2[N+](=O)[O-])CC1 | -6.5 | -6.5*
CCN(CC)C(=O)/C(=C\c1ccc2c(c1)OCO2)NC(=O)c1ccc(Br)cc1 | -6.5 | -6.5*
NNC(=O)c1ccc(COc2ccc3ccccc3c2)o1 | 1.2 | i
Cc1ccc(NC(=O)CCNC(=O)c2ccc(Cl)cc2)cc1C | 0.07 | i
CCOc1ncccc1C(=O)Nc1ccc(C)cn1 | . | i
COc1cccc(NS(=O)(=O)CC23CCC(CC2=O)C3(C)C)c1 (configuration not stated) | . | i
COc1ccccc1NC(=O)Nc1nc(CC(=O)N2CCN(c3ccccc3OC)CC2)cs1 | . | i
CN(C(=O)c1cccc(C(F)(F)F)c1)C1CCCc2ccccc21 (configuration not stated) | -5.8 | -5.8*
Cc1sc2nc3c(C(=O)N4CCCC4)cc(C(=O)c4ccccc4O)cn3c(=O)c2c1C | -7.1 | -7.1*
CC#CCN(Cc1ccco1)C(=O)c1ccc(OC2CCN(Cc3ccccn3)CC2)cc1 | 0.02 | i
COc1cc(-c2nnc(SCc3ccccc3Cl)o2)cc(OC)c1OC | -6.8 | -6.8*
CC(=O)/C(=N\Nc1ccccc1)Oc1ccc(Br)cc1 | . | i
COC(=O)COc1ccc(S(=O)(=O)Nc2ccc3c(c2)OCCO3)cc1C | 1 | i
Cc1cc(C)n(CC(=O)NC2CCCN(Cc3ccc(Cl)cc3)C2)n1 (configuration not stated) | 0.48 | i
CCOC(=O)c1c(C=O)c(C)n(Cc2ccc(C)cc2)c1C | . | i
O=C1CCC(C(=O)Nc2cccc(Br)c2)N1 (configuration not stated) | 2.1 | i
CCOc1ccc(NC(=O)c2ccc(Cl)c(NC(=O)c3ccco3)c2)cc1 | . | i
Cc1c(C(=O)N2CCCCC2)c(S(=O)(=O)NCc2ccc(Cl)cc2)c(C)n1C | . | i
Clc1ccc(OCCSc2ncccn2)c2ccccc12 | -5.7 | -5.7*
O=C1CCCC(O)=C1Sc1ccccc1C(=O)O | . | i
CC(C)c1ccc(C(C)NCCS(=O)(=O)c2ccc(Br)cc2)cc1 (configuration not stated) | . | i

Screens (PubChem)
